Test results as given in PubChem BioAssay (NCI).
This is part of a sample that, as a whole, favours compounds with a hit. Of some 83,000 tested, about 20% had one in any assay.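 Activity criterion: percent growth below 10, measured after cells in 96-well plates were exposed to a single compound concentration for 48 hours.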 A number with no mark means an inactive call. Active and inactive are the calls of the source.

How the values were obtained:
Test in all cases: NCI-60 one-dose screen, 48 h (100 = growth as untreated, 0 = no growth, -100 = all killed)
Conditions in all cases: 10 µM unless noted
[1] = system: SR leukemia
[2] = system: RPMI-8226 leukemia
[3] = system: OVCAR-8 ovarian
[4] = system: SK-OV-3 ovarian
[5] = system: IGROV1 ovarian
[6] = system: HS 578T breast
[7] = system: NCI/ADR-RES ovarian
[8] = system: T-47D breast
[9] = system: BT-549 breast
[10] = system: MDA-MB-435 melanoma
[11] = system: SW-620 colon
[12] = system: HCT-116 colon
[13] = system: HCC-2998 colon
[14] = system: KM12 colon
[15] = system: OVCAR-5 ovarian
[16] = system: OVCAR-4 ovarian
[17] = system: OVCAR-3 ovarian
[18] = system: MCF7 breast

| SMILES | growth [1] | growth [2] | growth [3] | growth [4] | growth [5] | growth [6] | growth [7] | growth [8] | growth [9] | growth [10] | growth [11] | growth [12] | growth [13] | growth [14] | growth [15] | growth [16] | growth [17] | growth [18] |
| --- | --- | --- | --- | --- | --- | --- | --- | --- | --- | --- | --- | --- | --- | --- | --- | --- | --- | --- |
| COC(=O)c1ccc(Cn2cnc3c(N)ncnc32)cc1 | 104% | 104% | 112% | 107% | 126% | 95.4% | 110% | 106% | 119% | 123% | 109% | 104% | 105% | 117% |  |  |  |  |
| C(=C\c1nccc2c1[nH]c1ccccc12)/c1ccccc1 | 82.7% |  | 26.1% | 24.7% | -15.9% (active) | 29.2% | 15.5% | 29.8% | 10.9% | -38.9% (active) | 14.8% | 21.5% |  | 15.6% | 62.9% | 14.9% | -13.3% (active) | 8.84% (active) |
| CCCOc1cc2ccccc2cc1C(=O)Nc1nc(NC)c2c(ccc3nccc32)[nH]1 | -49.3% (active) | -46% (active) | -33.2% (active) |  | -67.2% (active) |  | -17% (active) | -52.5% (active) | -27.4% (active) | -89.2% (active) | -75% (active) | -72.3% (active) | -70.5% (active) | -72.2% (active) |  | -58.5% (active) | -76% (active) | -61.9% (active) |
| CC(C)(C)N1CCC1CN (stereo not drawn) | 101% |  | 97.5% | 104% | 112% | 117% | 113% | 96.3% | 118% | 104% | 104% | 99.5% |  | 107% | 107% | 103% | 103% | 126% |
| Cn1cc(-c2nonc2-c2cn(C)c3ccc(F)cc23)c2ccccc21 | 31.3% | 13.5% | 28.5% | 41.5% | 24.6% | 3.84% (active) | 4.44% (active) | 37.3% | 56.1% | -26% (active) | 22% | 11.6% | 25.9% | 14.7% |  | 41.6% | -18.9% (active) | 21.3% |
| CCN(CC)c1ccc2c(c1)Oc1nc(N)c(C#N)c(N)c1C2Sc1ccc(SC)cc1 (stereo not drawn) | -18.8% (active) | -37.3% (active) | -7.42% (active) | -4.96% (active) | -13.9% (active) | 26% | 10.8% | -4.08% (active) | -80.4% (active) | -25.7% (active) | -70.7% (active) | -27.5% (active) |  | -74.5% (active) |  | -2.7% (active) | -30.4% (active) | -0.904% (active) |
| OC(c1cc2cc(Cl)c(Cl)cc2c2cc(C(F)(F)F)ccc12)C1CCCCN1 (stereo not drawn) | -59.9% (active) | -37.1% (active) | -71.3% (active) | 34% | -64.9% (active) | -50.4% (active) | -79.1% (active) | -78.6% (active) | 76.4% | -73.9% (active) | -74% (active) | -87.3% (active) | -80.9% (active) | -91.1% (active) |  |  | -90.3% (active) |  |
| CC(=O)c1cc2c(N)c(C(=O)Nc3ccccc3)sc2nc1C | 51.8% | 89% | 93.9% | 28.8% |  | 69.8% | 75.9% | 99.5% | 67.3% | -29.3% (active) | 69.4% | 102% | 79.4% | 75.1% |  | 88.9% | 90% | 59.8% |
| COc1ccc(-c2n[nH]nc2-c2csc3ccccc23)cc1OC | 21.3% | 34.8% | 36.9% | 14.2% | 48.8% | 6.17% (active) | 13.5% | 28.5% | 16.9% | -31.8% (active) | 21.3% |  |  | 27.6% |  | 49% |  | 17.1% |
| Oc1ccc(N=Cc2ccccc2O)cc1 | 83.7% |  | 83.6% | 98.5% | 90.2% | 112% | 98.2% | 89.4% | 78.3% | 110% | 99.1% |  | 116% | 88.8% | 87.3% | 89.3% | 90.6% | 92.8% |
| O=C(COc1ccc(/C=C2\COc3ccccc3C2=O)cc1)Nc1nccs1 | -2.82% (active) | -0.182% (active) | 85% | 127% | 3.63% (active) | -38.3% (active) | 86.1% | 90% | 2.68% (active) | 105% |  | 38.1% | 168% | 43.3% |  | 92.9% | 95.8% | 15% |
| Cc1cc2nc3[nH]c4ccccc4c3nc2cc1C | 14.2% |  | 62.3% | 86.2% | -6.27% (active) | 1.63% (active) | 78.9% | 58.9% | 92.4% | 120% | 73.3% | 46.1% | 98.4% | 77.9% | 102% | 82.8% | 92% | 48.2% |
| NC(=O)c1cc(I)ccc1NC(=O)/C=C/c1ccccc1Cl | -30.4% (active) | -11.5% (active) | 31.3% |  | 77.5% | -17.6% (active) | 8.88% (active) | 26.6% | 70.1% | -31.8% (active) | 26.9% | 14.5% | 23.4% | 10.6% |  | 9.92% (active) | -40.8% (active) | 7.38% (active) |
| CN(C)[C@@H]1C(=O)C(C(=O)NCc2nc3[nH]cnc(=S)c3[nH]2)=C(O)[C@@]2(O)C(=O)C3=C(O)c4c(O)cccc4[C@@](C)(O)[C@H]3C[C@@H]12 | 12.5% |  | 7.48% (active) | 19.9% | 12.5% | 73.5% | 30.5% | 40.4% | 54% | 33.8% | 73.8% | 33.8% | 16.3% | 68.5% | 36.3% | 39.8% | 38.7% |  |
| COc1ccc(CN2c3ccccc3Oc3ccccc32)cc1F | 27.1% | 61.5% | 64.5% | 46.5% | 52.1% | 62.3% | 41.5% | 58.1% |  | -0.932% (active) | 33.6% | 31.1% |  | 40.7% |  | 71.7% | 43.1% | 42.7% |
| O=[N+]([O-])c1ccc2c(c1)Cc1cc(F)ccc1-2 | 103% | 89.3% | 103% | 99.1% | 105% | 95.6% | 106% | 94.4% | 105% | 96.9% | 96.3% | 102% | 102% | 109% |  | 91.7% | 113% | 84.4% |
| COc1ccc(/C=C/C(=O)c2cc(O)ccc2O)cc1 | 71.9% | 45.8% | 88.6% |  |  | 106% | 91.8% | 89.8% | 90.4% | 75.8% |  | 97.4% | 106% | 84.1% | 108% | 136% | 83.4% | 94% |
| Cc1cc(C)nc(SC2=C(Nc3ccc(O)cc3)C(=O)N(Cc3ccccc3)C2=O)n1 | 73.6% [40 µM] | 38.8% [40 µM] | 111% [40 µM] | 94.3% [40 µM] | 81.4% [40 µM] | -13.2% [40 µM] (active) | 69% [40 µM] | 45% [40 µM] | 63.9% [40 µM] | 80.1% [40 µM] | 113% [40 µM] | 95.4% [40 µM] |  | 103% [40 µM] |  | 85.6% [40 µM] | 80.9% [40 µM] | 77.1% [40 µM] |
